From PubChem BioAssay (NCI)
About 83,000 compounds went through this panel and 20% of them were active in at least one assay; those are over-represented in the sample as a whole.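 Method: cells in 96-well plates; compound added at one concentration; 48 h incubation; percent growth measured; values under 10 scored active.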 Unmarked numbers belong to inactive results. Active and inactive are the calls of the source.

System: MDA-MB-435 melanoma
Assay: NCI-60 one-dose screen, 48 h (100 = growth as untreated, 0 = no growth, -100 = all killed)
Details: 10 µM unless noted

Structure (SMILES)	growth
NCCNc1nc(Nc2ccc(-c3nc4ccccc4[nH]3)cc2)c2cn[nH]c2n1	94%
Clc1ccc2c(NCCCCNc3nc(N4CCCCC4)nc4ccccc34)ccnc2c1	-81.9% (active)
Cc1cc(C)nc(SC2=C(Nc3ccc(C)c(Cl)c3)C(=O)N(Cc3ccccc3)C2=O)n1	51.5% [30 µM]
O=c1c(F)cn(Cc2ccccc2CCl)c(=O)n1Cc1ccccc1CCl	-67.1% (active)
C=CC(=O)Nc1cccc(Nc2nc(SC)nc(-c3cccc([N+](=O)[O-])c3)c2C#N)c1	53%
COc1ccc(C(=O)COc2cccc(/C=C3\CSc4ccccc4C3=O)c2)cc1	-21.1% (active)
CC(O)CN(CC(C)O)c1ccc2c(c1)Cc1cc([N+](=O)[O-])ccc1-2 (stereo not drawn)	98.7%
CCOC(=O)c1sc(Nc2ccc(Cl)cc2)nc1C	23.1%
CC/C=C\C[C@H]1C/C=C2/C(=O)C=C[C@H]2C/C=C\CCCC(=O)O1	9.04% (active)
O=C1CC[C@H](c2ccc(O)c3c2C(=O)[C@@H]2O[C@@H]2C3=O)c2cccc(O)c21	47.3%
O=C(Cc1ccc(/C=C/C(=O)c2ncc[nH]2)cc1)Nc1ccccc1	57.3%
Cc1cc(C)nc(SC2=C(Nc3cccc(Cl)c3C)C(=O)N(Cc3ccccc3)C2=O)n1	42.1% [30 µM]
CSc1ccc(SC2c3ccc(C)cc3Oc3nc(N)c(C#N)c(N)c32)cc1 (stereo not drawn)	-86.7% (active)
C(=C\c1nccc2c1[nH]c1ccccc12)/c1ccccc1	-38.9% (active)
CCCSc1ccc2nc(NC(=O)OC)[nH]c2c1	-51% (active)
CCCc1cc(=O)n2c(C(=O)Nc3ccc(F)cc3)c(C(=O)Nc3ccc(F)cc3)sc2n1	83% [30 µM]
COc1ccccc1Nc1nc(-c2cc3cccc(C(F)(F)F)c3oc2=O)cs1	-44.8% (active)
O=Nc1c(O)c(Cl)cc2ccccc12	91.8%
CCC([N+](=O)[O-])S(=O)(=O)c1ccc(C)cc1 (stereo not drawn)	113%
Clc1ccc2c(NCCNc3nc(N4CCCCC4)nc4ccccc34)ccnc2c1	-66.4% (active)

Structure (SMILES)	growth
CC(C)(CCCN=C(N)Nc1ccc(Cl)cc1)c1ccc(F)cc1	63%
CCCOc1ccc2nc(NC(=O)OC)[nH]c2c1	-49.3% (active)
O=C(COc1cccc(/C=C2\CSc3ccccc3C2=O)c1)Nc1nccs1	20.8%
O=C(COc1cccc(/C=C2\COc3ccc(Cl)cc3C2=O)c1)c1ccc(Cl)cc1	91.2%
Cc1cn2c(/C=C3/C(=O)Nc4c3ccc3ccccc43)c(C(F)(F)F)nc2s1	-47.2% (active)
O=C1/C(=C/c2ccccc2O)N=C2SCCCN12	96.6%
COc1cc2c(cc1-c1c(C)noc1C)ncc1nc(C3CCCCC3)n([C@H](C)COC(F)F)c12	34.1%
COc1cccc(-c2nc(SCC(=O)Nc3ccc(C(=O)/C=C/c4ccc(OC)c(OC)c4)cc3)[nH]c(=O)c2C#N)c1	92.3%
CC(C)n1c(/C=C/[C@@H](O)C[C@@H](O)CC(=O)O)c(-c2ccc(F)cc2)c2ccccc21	55.8%
O=c1oc2c(C(F)(F)F)cccc2cc1-c1csc(Nc2ccc(OCCF)cc2)n1	-22.9% (active)
Cc1nc(Nc2ccc(F)c(Cl)c2)sc1C(=O)O	20.4%
CCOc1nc(-c2ccccc2)cc2c(O)c(C(=O)O)[nH]c(=O)c12	109%
Cc1cc2c3ccccc3ccc2[n+]2ccccc12	76.5%
Cc1oc(-c2ccc(Cl)cc2Cl)cc1C(=O)Nc1nccs1	100%
CC/C=C\C[C@H](O)C/C=C1/C(=O)C=C[C@@]1(C)C/C=C\CCCC(=O)OC	106%
COc1ccc(C(=O)COc2ccc(/C=C3\COc4ccc(OC)cc4C3=O)cc2)cc1	77.1%
CC[C@@H]1O[C@H](O[C@@H](c2cnc[nH]2)[C@H](NC(=O)c2nc([C@H](CC(N)=O)NC[C@@H](N)C(N)=O)nc(N)c2C)C(=O)N[C@H](C)[C@H](O)[C@H](C)C(=O)N[C@@H](C(=O)NCCc2nc(-c3nc(C(=O)NCCCCN=C(N)N)cs3)cs2)[C@@H](C)O)[C@H](O[C@@H]2O[C@H](CO)[C@H](O)[C@H](OC(N)=O)[C@@H]2O)[C@H](C)[C@@H]1C	81.9%
CN1CCN(c2ccc3nc(-c4ccc(OCCCCN5CCN(CCCCN6C(=O)c7cccc8cccc(c78)C6=O)CC5)cc4)[nH]c3c2)CC1	65.9%
O=C1c2c(O)cc(O)cc2-c2c(-c3ccc(O)cc3)oc3cc(O)cc1c23	52.9%

System: SW-620 colon
Assay: as above
Details: 10 µM unless noted

Structure (SMILES)	growth
NCCNc1nc(Nc2ccc(-c3nc4ccccc4[nH]3)cc2)c2cn[nH]c2n1	28.4%
Clc1ccc2c(NCCCCNc3nc(N4CCCCC4)nc4ccccc34)ccnc2c1	-1.17% (active)
Cc1cc(C)nc(SC2=C(Nc3ccc(C)c(Cl)c3)C(=O)N(Cc3ccccc3)C2=O)n1	70.9% [30 µM]
O=c1c(F)cn(Cc2ccccc2CCl)c(=O)n1Cc1ccccc1CCl	-74.6% (active)
C=CC(=O)Nc1cccc(Nc2nc(SC)nc(-c3cccc([N+](=O)[O-])c3)c2C#N)c1	31.6%
COc1ccc(C(=O)COc2cccc(/C=C3\CSc4ccccc4C3=O)c2)cc1	-96.9% (active)
CC(O)CN(CC(C)O)c1ccc2c(c1)Cc1cc([N+](=O)[O-])ccc1-2 (stereo not drawn)	99%
CCOC(=O)c1sc(Nc2ccc(Cl)cc2)nc1C	28.2%
CC/C=C\C[C@H]1C/C=C2/C(=O)C=C[C@H]2C/C=C\CCCC(=O)O1	25.4%
O=C1CC[C@H](c2ccc(O)c3c2C(=O)[C@@H]2O[C@@H]2C3=O)c2cccc(O)c21	-41.3% (active)
O=C(Cc1ccc(/C=C/C(=O)c2ncc[nH]2)cc1)Nc1ccccc1	14.2%
Cc1cc(C)nc(SC2=C(Nc3cccc(Cl)c3C)C(=O)N(Cc3ccccc3)C2=O)n1	65.4% [30 µM]
CSc1ccc(SC2c3ccc(C)cc3Oc3nc(N)c(C#N)c(N)c32)cc1 (stereo not drawn)	-68.1% (active)
C(=C\c1nccc2c1[nH]c1ccccc12)/c1ccccc1	14.8%
CCCSc1ccc2nc(NC(=O)OC)[nH]c2c1	24%
CCCc1cc(=O)n2c(C(=O)Nc3ccc(F)cc3)c(C(=O)Nc3ccc(F)cc3)sc2n1	82.9% [30 µM]
COc1ccccc1Nc1nc(-c2cc3cccc(C(F)(F)F)c3oc2=O)cs1	24%
O=Nc1c(O)c(Cl)cc2ccccc12	46.2%
CCC([N+](=O)[O-])S(=O)(=O)c1ccc(C)cc1 (stereo not drawn)	104%
Clc1ccc2c(NCCNc3nc(N4CCCCC4)nc4ccccc34)ccnc2c1	-36.6% (active)

Structure (SMILES)	growth
CC(C)(CCCN=C(N)Nc1ccc(Cl)cc1)c1ccc(F)cc1	43.4%
CCCOc1ccc2nc(NC(=O)OC)[nH]c2c1	22.8%
O=C(COc1cccc(/C=C2\CSc3ccccc3C2=O)c1)Nc1nccs1	-74.1% (active)
O=C(COc1cccc(/C=C2\COc3ccc(Cl)cc3C2=O)c1)c1ccc(Cl)cc1	51%
Cc1cn2c(/C=C3/C(=O)Nc4c3ccc3ccccc43)c(C(F)(F)F)nc2s1	18.2%
O=C1/C(=C/c2ccccc2O)N=C2SCCCN12	89.3%
COc1cc2c(cc1-c1c(C)noc1C)ncc1nc(C3CCCCC3)n([C@H](C)COC(F)F)c12	58.7%
COc1cccc(-c2nc(SCC(=O)Nc3ccc(C(=O)/C=C/c4ccc(OC)c(OC)c4)cc3)[nH]c(=O)c2C#N)c1	112%
CC(C)n1c(/C=C/[C@@H](O)C[C@@H](O)CC(=O)O)c(-c2ccc(F)cc2)c2ccccc21	72.9%
O=c1oc2c(C(F)(F)F)cccc2cc1-c1csc(Nc2ccc(OCCF)cc2)n1	26.1%
Cc1nc(Nc2ccc(F)c(Cl)c2)sc1C(=O)O	24.8%
CCOc1nc(-c2ccccc2)cc2c(O)c(C(=O)O)[nH]c(=O)c12	114%
Cc1cc2c3ccccc3ccc2[n+]2ccccc12	33%
Cc1oc(-c2ccc(Cl)cc2Cl)cc1C(=O)Nc1nccs1	94.4%
CC/C=C\C[C@H](O)C/C=C1/C(=O)C=C[C@@]1(C)C/C=C\CCCC(=O)OC	114%
COc1ccc(C(=O)COc2ccc(/C=C3\COc4ccc(OC)cc4C3=O)cc2)cc1	80.2%
CC[C@@H]1O[C@H](O[C@@H](c2cnc[nH]2)[C@H](NC(=O)c2nc([C@H](CC(N)=O)NC[C@@H](N)C(N)=O)nc(N)c2C)C(=O)N[C@H](C)[C@H](O)[C@H](C)C(=O)N[C@@H](C(=O)NCCc2nc(-c3nc(C(=O)NCCCCN=C(N)N)cs3)cs2)[C@@H](C)O)[C@H](O[C@@H]2O[C@H](CO)[C@H](O)[C@H](OC(N)=O)[C@@H]2O)[C@H](C)[C@@H]1C	68.1%
CN1CCN(c2ccc3nc(-c4ccc(OCCCCN5CCN(CCCCN6C(=O)c7cccc8cccc(c78)C6=O)CC5)cc4)[nH]c3c2)CC1	84.2%
O=C1c2c(O)cc(O)cc2-c2c(-c3ccc(O)cc3)oc3cc(O)cc1c23	45.3%
